# Screening results as filed in PubChem BioAssay.
# Rows were chosen to be rich in hits. Some 13% of all compounds tested hit in one or more screens of this group.
# Pf growth 96h = inhibits malaria parasite growth, 96 h | P. falciparum luciferase reporter growth, 96 h | Potency, µM (top dose mostly 28.7 µM), for inactives: at the top dose activity change, negative = inhibition, usual class: inhibitors | 320,000 compounds, 6.9% hits | AID 504834; note: potency is the fitted concentration of half-maximal effect; % is set by controls: 0 for no effect and ±100 for the full control effect
#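 Readout is luminescence from an integrated firefly luciferase in P. falciparum. Red cells, 2% hematocrit and 0.05% parasitemia final, were cultured with compound through two parasite generations (96 hours) at 37 C, 5% CO2.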
# HCV inh = blocks hepatitis C virus | Potency, µM (titrated, usually from 41.8 µM), without a hit: at the top dose activity change, negative = inhibition, actives largely listed as inhibitors | Huh7.5.1 HCVcc-Cre infection, luciferase reporter, 44 h | 340,000 compounds, 3.4% hits | AID 651820; note: potency is the fitted concentration of half-maximal effect; % is set by controls: 0 for no effect and ±100 for the full control effect
#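 Compounds are dispensed onto cells plated 4 h earlier at 1,000 per well, with HCVcc-Cre virus (about 0.5 moi) added next. Following 44 h of culture, luminescent signal is measured for 15 sec after 15 min with substrate at room temperature.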
# Pf growth 48h = P. falciparum growth inhibition at 48 hours (one generation); Potency, µM (doses to about 28.7 µM), for the others: at the top dose activity change, negative = inhibition, hits mostly inhibitors; AID 504832; 310,000 compounds, 5.9% hits; P. falciparum luciferase growth in erythrocytes, 48 h; note: potency is the fitted concentration of half-maximal effect; % is set by controls: 0 for no effect and ±100 for the full control effect
#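 First compound was added to culture medium, then infected red cells at 0.1% parasitemia and 2% hematocrit (final). After incubation at 37 C under 5% CO2, luciferase detection reagent was dispensed and light output recorded.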
# HCMV antiviral = blocks human cytomegalovirus replication; activity change, negative = inhibition, % at 57.5 µM; 410,000 compounds, 4.5% hits; HFF cells, HCMV-luciferase reporter, 72 h; stronger effect = lower value; AID 1259415; in the data active = activity change below about -60%; inconclusive = no clear call, values can overlap the other calls; inactive = above about -39%; note: % is set by controls: 0 for no effect and ±100 for the full control effect
#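 Two compound doses tested in HFFs infected with HCMV-luciferase, MOI 1 PFU/cell, 72 h at 37C. Lysate luminescence read with OneGlo; data normalized against buffer-only and 10uM Salinomycin inhibitor controls.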
# HCV confirm = HCV inhibition, cherry-pick confirmation; 640 compounds, 78% hits; Potency, µM (series often up to 41.8 µM), for inactives: at the highest dose activity, negative = inhibition, hits mostly inhibitors; HCVcc-Cre infectious virus cell assay, luciferase, inhibition; shares compounds with HCV inh; note: potency is the fitted concentration of half-maximal effect; nearly all actives have a fitted effect of over 80% in size
# HCV host tox = counter-screen for HCV inhibitors: host cell cytotoxicity. HCV host cell line cytotoxicity counterscreen. 640 compounds, 22% hits. shares compounds with HCV inh. Potency, µM (titrated, usually from 41.8 µM), for inactives: top-dose activity change, negative = cytotoxicity, hits mostly inhibitors;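 note: potency is the fitted concentration of half-maximal effect; 44 h compound exposure; % is set by controls: 0 for no effect and ±100 for the full control effect; nearly all actives have a fitted effect of over 55% in size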
# Starred values were filed as active, the others as inactive; i = inactive; ? = inconclusive; / = no result shown; [ ] = dose if it differs, or a comment. Unless noted, calls come from the whole dose curve; as a rule, active = well fitted curve in the direction sought with a large enough effect; inconclusive = small, poorly fitted or top-dose-only effect, or another doubt; inactive = no such curve, though single readings can be large; an effect the other way counts as inactive or inconclusive.
SMILES,Pf growth 96h,HCV inh,Pf growth 48h,HCMV antiviral,HCV confirm,HCV host tox
Cc1ccc(C(C)C)c(OCCCn2c(=O)oc3ccc(C)cc32)c1,/,/,/,-17,/,/
CC1CCN(S(=O)(=O)c2ccc3c(ccc(=O)n3CC(=O)NCc3ccccc3Cl)c2)CC1,/,/,/,30,/,/
CCOc1ccccc1NC(=O)CSc1nnc(Cc2ccc(OC)cc2)c(=O)n1N,?,?,?,8,7.9µM*,26%
O=c1c2[nH]c3ccccc3c2nc(SCc2cccc(F)c2)n1-c1ccccc1,/,/,/,44,/,/
CCC(Sc1nc2c(sc3ccccc32)c(=O)n1CCc1ccc(OC)c(OC)c1)C(=O)N(CC)CC (configuration not stated),/,/,/,-5,/,/
Cc1[nH]n(-c2nc(-c3ccc(Cl)cc3)cs2)c(=O)c1N=Nc1ccc(O)cc1,6.6µM*,1.8µM*,?,-34,14µM*,-99%
Cc1cnc(C=NNC(N)=S)c2cccc(N)c12,/,?,/,-20,?,-33%
COc1cccc(C(=O)Nc2ccc3c(c2)CCCN3C(=O)c2cccs2)c1OC,-8%,4.5µM*,?,-33,25µM*,?
CCOc1sc2nc(C)n(CC(=O)Nc3cccc(C)c3)c(=O)c2c1C,/,/,/,2,/,/
N=c1c(C(=O)NCc2ccc3c(c2)OCO3)cc2c(=O)n3ccccc3nc2n1Cc1cccnc1,3%,6.3µM*,10µM*,-13,14µM*,0%
CC(C)C(C)NC(=O)CSc1ccc(S(=O)(=O)N2CCOCC2)cn1 (configuration not stated),-7%,1%,-8%,0,/,/
CCC(CC)C(=O)N1c2ccccc2C(C)(c2ccccc2)CC1(C)C (configuration not stated),/,/,/,-15,/,/
COc1cc(OC)cc(-c2c(-c3ccc(F)cc3)c3cc(-c4ccc5[nH]ccc5c4)ccc3n2C)c1,1.7µM*,3.2µM*,5.2µM*,-29,7.9µM*,?
CCOc1ccc2nc(SCC(=O)NCc3ccc4c(c3)OCO4)[nH]c2c1,-10%,4µM*,-16%,143,?,-17%
CCN(CC)S(=O)(=O)c1ccc(N2CCCCS2(=O)=O)cc1,/,/,/,24,/,/
CC(C)N(C(=O)Nc1ccc2nsnc2c1)C(C)C,?,4.5µM*,-18%,-101*,-16%,35%
CN1CCN(C(=O)c2ccc(Cc3cn(C)c4ccccc34)nc2)CC1,/,/,/,-8,/,/
Cc1ccccc1CSc1cn(CCNC(=O)c2cccs2)c2ccccc12,/,/,/,-1,/,/
Cc1cc(N2CCC(C(=O)Nc3ccc(F)cc3F)CC2)n2nc(C)c(-c3ccc(Cl)cc3)c2n1,/,/,/,-4,/,/
Cc1ccc(-c2csc(Cc3nc(-c4cc5ccccc5oc4=O)cs3)n2)cc1,35%,5µM*,8%,-80*,5µM*,6.3µM*
Cc1ccccc1Oc1nc(-c2ccccn2)nc2ccccc12,0.93µM*,7.9µM*,1.9µM*,-99*,11µM*,?
COc1ccc(-n2c(=O)c3c4c(sc3n(Cc3cc(C)ccc3C)c2=O)CN(C(C)=O)CC4)c(OC)c1,/,/,/,-27,/,/
CC1CCCN(CC(O)COc2ccc(-c3ccccc3)cc2)C1 (configuration not stated),0%,2.8µM*,?,-28,16µM*,52%
Cc1ccc(S(=O)(=O)c2nnn3c2nc(N2CCC(C)CC2)c2cc(Cl)ccc23)cc1C,/,/,/,13,/,/
CC(C)N(Cc1ccccc1)C(=O)COC(=O)C1CCN(c2ccc(C(F)(F)F)cn2)CC1,0%,-1%,0%,-17,/,/
SMILES,Pf growth 96h,HCV inh,Pf growth 48h,HCMV antiviral,HCV confirm,HCV host tox
COc1ccc(CNC(=O)CN2C(=O)CCCc3ccccc32)cc1,/,/,/,0,/,/
Cc1onc(-c2ccccc2Cl)c1C(=O)Nc1ccccc1C(=O)NC(C)C,47%,4.5µM*,?,?,22µM*,?
N#C/C(=C\c1cc([N+](=O)[O-])c(N2CCCCC2)cc1N1CCCCC1)c1nn(-c2ccccc2)c(N)c1C#N,?,?,?,29,10µM*,40%
O=C(CSc1nc2nn(-c3ccccc3)c(=O)c-2c2n1CCCCC2)Nc1ccccc1[N+](=O)[O-],6.6µM*,?,?,-36,14µM*,35%
CCn1c(N2CCN(CC(=O)c3c[nH]c4ccccc34)CC2)nc2c1c(=O)[nH]c(=O)n2C,3%,-23%,?,64,/,/
O=S(=O)(c1ccccc1)c1nnn2c1nc(NC1CCCCCC1)c1sccc12,/,/,/,-6,/,/
O=C(NC(Nc1ncc(S(=O)(=O)c2ccc([N+](=O)[O-])cc2)s1)(C(F)(F)F)C(F)(F)F)c1ccc(Cl)cc1,/,4.5µM*,9.3µM*,-96*,4.4µM*,7.9µM*
NC(=S)NN=Cc1nccc2ccccc12,/,2.8µM*,/,-98*,6.3µM*,?
CC(C)(C)c1cc[n+](C2=C([O-])c3ccccc3C(=O)/C2=N\S(=O)(=O)c2cccs2)cc1,2.1µM*,2.8µM*,1.3µM*,-100*,25µM*,?
CC(C)(C)C(=O)NC1(C(F)(F)F)C(=O)Nc2c1c(=O)[nH]c(=O)n2-c1ccccc1 (configuration not stated),/,/,/,7,/,/
CCOC(=O)c1c(C)[nH]c(C)c1S(=O)(=O)N1CCC(C(=O)Nc2ccccn2)CC1,/,/,/,-12,/,/
CCOC(=O)c1ccc(NC(=S)N(CCCN2CCCC2)Cc2cccs2)cc1,?,?,0%,-26,?,22%
Cc1cc2[nH]c(=O)c(=O)[nH]c2cc1S(=O)(=O)Nc1cccc(C(F)(F)F)c1,/,/,/,11,/,/
C=CC[C@H](CC(=O)N(CCO)Cc1ccccc1)C(=O)N[C@H](COC(=O)[C@@H](CC=C)Cc1ccc(F)cc1)C(C)(C)C,/,?,/,126,/,/
COc1cc2cc(CN(Cc3nnnn3C3CCCC3)C3CCCC3)c(=O)[nH]c2cc1OC,-32%,/,6%,/,/,/
COc1cc(/C=N/n2nnnc2Nc2ccccc2)cc(OC)c1OC,?,?,?,/,?,12%
Cc1ccc(/C=N/Nc2cn[nH]c(=O)n2)o1,11%,20%,35%,?,/,/
Cc1csc(N2CCN(c3cc4c(cc3Cl)nc(-c3ccncc3)n4CCCN3CCCC3)CC2)n1,3.7µM*,?,?,6,14µM*,67%
Cc1cc(CSc2ccc(Cl)cc2)ccc1N,/,4µM*,/,4,6.3µM*,-12%
COc1ccc(CCN(/C=C2\Sc3ccccc3C2=O)C(C)=O)cc1OC,38%,9%,100%,90,/,/
CC(=O)c1ccc(N=Nc2ccc(C)cc2)cc1,172%,10%,i,-38,/,/
COc1ccc(CCNc2nc(SCc3ccccc3Cl)nc3ccccc23)cc1OC,/,/,/,-10,/,/
